HT1080NT lethal: kills 2HG-producing HT-1080-NT fibrosarcoma cells; HT-1080-NT fibrosarcoma viability, CellTiter-Glo ATP luminescence, 48 h; Potency, µM (top dose mostly 46.1 µM), inactives show at the highest dose activity, negative = less viability, actives largely listed as cytotoxic; actives 1.6% (n = 360,000); AID 686970;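 further: NT is the 2HG producing partner of a matched IDH1 knockdown line; potency means the concentration at half of the fitted maximal effect; 0% = DMSO-treated cells and -100% = media-only wells without cells; nearly all actives have a fitted effect of over 55% in size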
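A 48-hour cytotoxicity screen used HT-1080-NT cells plated 2 hours before compound delivery. ATP-based CellTiter-Glo luminescence measured viability, normalized to DMSO and no-cell controls.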
TDP1 cell noCPT: qHTS for Inhibitors of human tyrosyl-DNA phosphodiesterase 1 (TDP1): qHTS in cells in absence of CPT. DT40 Tdp1-/- hTDP1 cells, no CPT, ATP luminescence, 48 h. Potency, µM (highest dose often 46.2 µM), inactives show at the top dose activity change, negative = growth inhibition, usual class: inhibitors. actives 15% (n = 420,000). AID 686978, 2013; further: potency means the concentration at half of the fitted maximal effect; nearly all actives have a fitted effect of over 55% in size
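No-CPT arm: Tdp1-/-;hTDP1 DT40 cells (400/well) plus compounds, incubated ≥48 hr at 37 °C. Readout CellTiter-Glo luminescence.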
HT1080 IDH1KD tx: HT-1080 IDH1 knockdown cell toxicity (counter line). HT-1080 IDH1 knockdown viability, ATP luminescence, 48 h. Potency, µM (top dose mostly 46.1 µM), without a hit: top-dose activity, negative = toxicity, usual class: cytotoxic. actives 2% (n = 360,000);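 further: potency means the concentration at half of the fitted maximal effect; 0% = DMSO wells and -100% = cell-free medium wells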
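In this qHTS, HT-1080 cells depleted of IDH1 are exposed for 48 h at 37 °C to compound titrations. Toxicity is scored from CellTiter-Glo luminescence, with DMSO as full viability and medium alone as none.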
ELG1 repair inh: blocks ELG1-dependent DNA repair in HEK293T cells | HEK293T ELG1-luciferase reporter, luminescence, 16 h; DNA damage induced by 5-fluorouridine | Potency, µM (titrated, usually from 46.1 µM), for the others: top-dose activity change, negative = inhibition, actives largely listed as inhibitors | actives 2.3% (n = 330,000); further: potency means the concentration at half of the fitted maximal effect; nearly all actives have a fitted effect of over 55% in size
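Quantitative HTS, concentration-response format. 2,000 cells/well co-treated with 5-fluorouridine and compound, 16 hr in 5% CO2 at 37 °C; ONE-Glo luminescence read after 30 min.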
DT40 TDP1 CPT: growth inhibition of DT40 Tdp1-/-;hTDP1 cells with camptothecin (screen for TDP1 inhibitors). chicken DT40 Tdp1-/-;hTDP1 cells + 20 nM CPT, ATP luminescence, 48 h. Potency, µM (series often up to 46.2 µM), for the others: top-dose activity change, negative = growth inhibition, hits mostly inhibitors. actives 12% (n = 420,000); further: potency means the concentration at half of the fitted maximal effect; nearly all actives have a fitted effect of over 55% in size
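Chicken DT40 Tdp1-/- cells complemented with human TDP1, 400 cells/well, exposed to compounds plus 20 nM camptothecin for at least 48 h at 37 C; viability read as ATP content by CellTiter-Glo luminescence.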
IL1B secr inh: blocks inflammasome-driven IL-1 beta release. THP-1 LPS/ATP IL-1B secretion, AlphaLISA, 16 h; stronger effect = lower value. activity change, % at 57.5 µM. actives 4.7% (n = 360,000). AID 743279; in the data active means activity change below about -50%; inconclusive means mostly about -30% to -49%
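Secreted IL-1B measured by AlphaLISA bead assay after 16 h compound exposure of THP-1 cells; compounds (final up to 57.5 uM) added 1 h before LPS (250 ng/mL) and ATP (1.25 mM) stimulation; lower signal means less secretion.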
* = called active by the depositor; ? = inconclusive; / = not tested or not shown; [ ] = dose if it differs, or a comment. In the library only some 19% were active in any assay of this set; here they are far more common. Unless noted, the call rests on the fitted dose curve; in most records, active means well fitted curve in the direction sought with a large enough effect; inconclusive means small, poorly fitted or top-dose-only effect, or another doubt; inactive means no such curve, though single readings can be large; an effect the other way counts as inactive or inconclusive. Unless noted, on the % scale 0 is the no-effect control and ±100 the full control effect.

SMILES	HT1080NT lethal	TDP1 cell noCPT	HT1080 IDH1KD tx	ELG1 repair inh	DT40 TDP1 CPT	IL1B secr inh
CC(CNC(=O)c1ccc(Cn2c(=O)c3cccn3c3cccnc32)cc1)c1ccccc1 (stereo not drawn)	/	?	/	/	-29%	/
N#Cc1c(-c2ccccc2)cc(-c2cccs2)nc1SCC(=O)O	-4%	-20%	-9%	3%	17%	0
COc1ccccc1NC(=O)Nc1nc(CC(=O)N2CCN(c3ccc(F)cc3)CC2)cs1	-18%	?	-30%	16µM*	?	-9
COc1ccc2cc(C#N)c(N3CCOCC3)nc2c1	-14%	?	-14%	-26%	?	24
CCCNC(=O)C(Cc1ccc(Br)cc1)NC(=O)c1ccc(C#N)cc1 (stereo not drawn)	-5%	-16%	-4%	13%	-25%	0
CCc1ccc(-n2c(SCC(=O)NC(C)CC)nc3n[nH]c(C)c3c2=N)cc1 (stereo not drawn)	/	5.2µM*	/	/	5.8µM*	/
CCOc1cc(-c2nc3ccccn3c2NCC2CCCO2)ccc1O (stereo not drawn)	-1%	-17%	-1%	?	-35%	-7
O=C(Nc1ccccc1)Nc1ccc(F)cc1F	-1%	23µM*	-5%	?	?	-12
COc1cccc(C2CC(=O)Nc3cc4c(cc32)OCO4)c1OC(C)C (stereo not drawn)	/	?	/	/	21µM*	/
CC(NC(=O)Nc1cccc([N+](=O)[O-])c1)(C(F)(F)F)C(F)(F)F	?	?	16µM*	-25%	3.7µM*	0
CCOC(=O)[C@]12CCCC=C1N(Cc1ccc3c(c1)OCO3)C(=O)[C@H](CC(=O)NCCCOC)C2	12%	-27%	2%	/	-28%	10
CCCCNc1cc(=O)n(C)c(=O)n1C	15%	-3%	13%	-7%	-4%	21
CCc1nc2ccc(C(=O)NCCC(C)C)cn2c1N(C)Cc1ccc(OC)cc1	?	16µM*	?	/	?	-15
C/C=C(/C)C(=O)O[C@@H]1c2c(ccc3ccc(=O)oc23)OC(C)(C)[C@@H]1OC(=O)/C(C)=C\C	?	9.2µM*	?	-5%	16µM*	?
COc1ccc(/C=N/NC(=O)c2cccnc2)cc1CSc1nc2ccccc2s1	?	2.9µM*	?	7.3µM*	3.7µM*	7
Cc1ccc(N2CC(C(=O)Nc3ccc(N4CCOCC4)cc3)CC2=O)cc1C (stereo not drawn)	?	-27%	-21%	21%	-13%	5
CC1Cc2ccccc2N1C(=O)CSc1nnc2n1C(C)(C)Cc1ccccc1-2 (stereo not drawn)	1%	21µM*	1%	?	21µM*	0
CN(C)CCNC(=O)c1cccc(-c2cnc3c(NC=O)cc(-c4cccs4)cn23)c1	?	?	?	/	?	-10
CCOC(=O)C1CCN(C(=O)c2nn(-c3ccc(OC)c(Cl)c3)c(=O)c3c2c2ccccc2n3C)CC1	/	15µM*	/	/	21µM*	/
COc1cc(OC)cc(-c2nc3nc(C)c(CCC(=O)Nc4cc(C)cc(C)c4)c(C)n3n2)c1	/	?	/	/	-1%	/
CCc1ccccc1NC(=O)N1CCc2ccccc21	-4%	?	9%	0%	23µM*	-4
COc1ccc([C@H]2C[C@@H](n3cc(-c4ccc(F)cc4)nn3)[C@H](O)CN2C(=O)C2CCCCC2)cc1	-19%	8.2µM*	-12%	/	?	-20
CCOC(=S)SCC(=O)Nc1ncc(C)s1	?	23µM*	18µM*	0%	?	-98*
CN(C)CCCNC(=O)C[C@H]1C[C@H](C(=O)N2CCCCC2)[C@@]2(C)c3[nH]c4cc(-c5ccco5)ccc4c3CCN2C1=O	?	?	-19%	15%	?	0
Cc1cc(=O)[nH]c(SCC(=O)Nc2c(C)n(C)n(-c3ccccc3)c2=O)c1C#N	-3%[9.24 µM]	-3%	1%	-1%	-18%	-21

Bioassay records (PubChem)
